{"source": "the supplement of paper PMC10338343", "note": "± gives the standard deviation.", "data": [{"system": "MILI (PIWIL2) piRISC loaded with L1MC piRNA (26 nt)", "experiment": "pre-steady-state target cleavage rate (min^-1); guide: L1MC piRNA 5'p-UAACUAAAUACUAUGCAAGCUGUAGG; higher = faster piRNA-guided slicing of the target", "details": "auxiliary factor: 500 nM mouse GTSF1", "in_short": "(§1)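 Using HEPES–potassium acetate buffer at 33 °C, 1 nM active affinity-purified piRISC with a single synthetic guide was mixed with 0.1 nM transcribed, DNA-blocked target RNA library for 0–8 or 0–960 min, with or without 500 nM GTSF1 partner protein. Uncleaved targets were sequenced and normalised to depth and to weakly complementary targets, and three trials were pooled with k3 capped at 0.0001 min^-1. A burst-and-steady-state fit gave the pre-steady-state cleavage rate.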", "values": [{"sequence": "UCCUGGAACAGCUUGCAUUGUAUUAAGUUA", "pre-steady-state target cleavage rate": "0.163 ± 0.026"}, {"sequence": "UCCUGGAUGUCCUUGCAUAGUAAAAAGUUA", "pre-steady-state target cleavage rate": "0.0137 ± 0.0059"}, {"sequence": "UCCUGGUAGUCCUUGCAUAGUAUUUUCAAA", "pre-steady-state target cleavage rate": "0.0125 ± 0.0059"}, {"sequence": "UCCUCCUACAGCUUGGAUAGUAUUUACUUA", "pre-steady-state target cleavage rate": "0.0993 ± 0.024"}, {"sequence": "UCCUGGAUGUCGAAGACAUAGUAUUUAGUUA", "pre-steady-state target cleavage rate": "0.0117 ± 0.0056"}, {"sequence": "UCCUGGAUCAGCUUGCAUAGUAUUAUGUAA", "pre-steady-state target cleavage rate": "0.00562 ± 0.0035"}, {"sequence": "UCCUGGAUCAGCUUGCAUAGUAUUUUGUAA", "pre-steady-state target cleavage rate": "0.0574 ± 0.016"}, {"sequence": "UCCUGGAUGUCGUUGCAAAGUAUUAAGUUA", "pre-steady-state target cleavage rate": "0.0094 ± 0.0044"}]}, {"system": "MILI (PIWIL2) piRISC loaded with L1MC piRNA (26 nt)", "experiment": "pre-steady-state target cleavage rate (min^-1); guide: L1MC piRNA 5'p-UAACUAAAUACUAUGCAAGCUGUAGG; MIWI and MILI are mouse PIWI proteins and EfPiwi is from a freshwater sponge; tags in brackets are library labels; higher = faster piRNA-guided slicing of the target", "details": "auxiliary factor: none (no GTSF1)", "in_short": "as §1", "values": [{"sequence": "UCCUGGAUGUCGAACGUAUGUAUAAAGUUA", "pre-steady-state target cleavage rate": "< 0.0001"}, {"sequence": "UCCUGGAUGUCGAACCAUACAAUUUAGUUA", "pre-steady-state target cleavage rate": "< 0.0001"}, {"sequence": "UCCUGGAUGUCGUUCCAAAGUAUUUAGUUA", "pre-steady-state target cleavage rate": "< 0.0001"}, {"sequence": "UCCUGGAUGUCGAACGUUAGGUAUUUAGUUA", "pre-steady-state target cleavage rate": "< 0.0001"}, {"sequence": "UCCUGGAUGUCGAACGUAAGAUAUUUAGUUA", "pre-steady-state target cleavage rate": "< 0.0001"}, {"sequence": "UCCUGGAUGUCGUUGCAUACAAUUUAGUUA", "pre-steady-state target cleavage rate": "0.00319 ± 0.0024"}, {"sequence": "UCCUGGUACAGCUUCGUUAGUAUUUAGAAA", "pre-steady-state target cleavage rate": "< 0.0001"}, {"sequence": "UCCUGGAUGUCGAACGAAUCUAUUUAGUUA", "pre-steady-state target cleavage rate": "< 0.0001"}]}]}
